Results filed as inconclusive are left out. Entries that show only a call come without a potency. Values without a mark were called inactive. Calls of active or inactive are those of the source. Calls come from the whole dose curve; as a rule, active = well fitted inhibition curve with a large enough effect in the repeat runs; inconclusive = weak or mixed curves; inactive = no such curve, though single readings can be large or run the other way.
target: Cytochrome P450 3A4 (Homo sapiens) (UniProt P08684); assay: Cytochrome P450 Family 3 Subfamily A Member 4 (CYP3A4) small molecule antagonists: luciferase reporter qHTS assay (AID 1671201); settings: P450-Glo CYP3A4 enzyme, luciferin luminescence, 1 h; series mostly up to 115 µM; note: nearly all actives have a fitted effect of over 50% in size
Summary of the method: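 Relative luminescence units after 20 min with luciferin detection reagent served as read-out. Beforehand, CYP3A4 turned over a proluciferin substrate for 1 h at room temperature with NADPH regeneration, following 10 min compound preincubation.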
Potency is the fitted concentration of half-maximal effect.

Sequence of Cytochrome P450 3A4 (Homo sapiens) (P08684 whole entry, looked up): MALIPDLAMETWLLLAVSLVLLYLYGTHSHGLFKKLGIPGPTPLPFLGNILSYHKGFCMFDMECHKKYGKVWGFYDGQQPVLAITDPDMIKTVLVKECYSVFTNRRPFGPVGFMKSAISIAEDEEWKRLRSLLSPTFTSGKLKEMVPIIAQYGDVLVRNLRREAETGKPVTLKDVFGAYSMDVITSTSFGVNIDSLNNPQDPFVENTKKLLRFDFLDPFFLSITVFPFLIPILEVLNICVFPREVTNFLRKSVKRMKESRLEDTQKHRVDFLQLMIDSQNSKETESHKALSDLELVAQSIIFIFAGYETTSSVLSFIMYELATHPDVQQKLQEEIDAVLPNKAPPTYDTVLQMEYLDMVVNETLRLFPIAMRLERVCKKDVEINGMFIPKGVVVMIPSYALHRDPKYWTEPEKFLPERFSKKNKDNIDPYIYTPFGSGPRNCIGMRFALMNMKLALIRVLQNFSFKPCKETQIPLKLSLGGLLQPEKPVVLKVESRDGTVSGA

Structure (SMILES)	Potency	activity change, negative = inhibition
CCCCOCCOC(=O)COc1nc(Cl)c(Cl)cc1Cl	inactive	
C[C@H](N)[C@H](O)c1cccc(O)c1	inactive	
Oc1cn2c(n1)Nc1ccc(Cl)c(Cl)c1C2		40.9% [at 23.6 µM]
COc1ccc(OC)c(Cl)c1	inactive	
CCCCN	inactive	
CCCCCCN	inactive	
CCOC(=O)CC(=O)c1ccccc1	inactive	
N[C@@H](COP(=O)(O)O)C(=O)O		2.53% [at 23.6 µM]
CCN(C)C(=O)Oc1cccc([C@H](C)N(C)C)c1	inactive	
CCCC/C=C/C=C\C=O	39.9 µM (active)	
Cc1ccsc1/C=C/C1=NCCCN1C	inactive	
O=C1c2ccccc2C(=O)N1CCl	inactive	
CC(=O)NCc1c(I)c(NC(C)=O)c(I)c(C(=O)O)c1I	inactive	
Cc1ccc(C=O)cc1C	inactive	
CCOC(=O)/C=C/c1ccccc1	inactive	
CCO[Si](CCCS)(OCC)OCC	35.6 µM (active)	
CCC(C)NC(N)=O (centres undefined)	inactive	
OC[C@H](Cc1cccc(O)c1)[C@H](CO)Cc1cccc(O)c1	18.3 µM (active)	
CC(C)(C)c1nnc(NS(=O)(=O)c2ccc(N)cc2)s1	inactive	
O=C(O)c1cc(Br)c(O)c(Br)c1	inactive	
Cc1ccccc1OCC(O)CO (centres undefined)	inactive	
O=S(=O)(O)CCN1CCN(CCO)CC1	inactive	
CC(C)(C)OC(=O)c1ccc(O)cc1	inactive	
C=C(C)C(=O)OCC(C)(C)COC(=O)C(=C)C	inactive	

Reference: PubChem BioAssay (Tox21)
